Screening results (PubChem BioAssay)
In the library only some 6.8% were active in any assay of this set; here they are far more common.
TSG101-PTAP inh: qHTS Assay for Iinhibitors of HIV-1 Budding by Blocking the Interaction of PTAP/TSG101. Tumor susceptibility gene 101 protein (Homo sapiens), Q99816. Fluorescence polarization, FITC-PTAP peptide / Tsg101 binding. Potency, µM (doses to about 115 µM), for the others: at the top dose activity change, negative = inhibition, usual class: inhibitors. 340,000 tested, under 10 active. AID 493005, 2010; active = well fitted inhibition curve with a large enough effect in the main read-out, with a control signal flat, not every such curve was filed as active; inconclusive = small, poorly fitted or top-dose-only effect, or effect the other way, or a change in a side signal; inactive = no such curve, though single readings can be large or run the other way; note: % of control where 0% means no effect
Target sequence (Q99816 whole entry, looked up): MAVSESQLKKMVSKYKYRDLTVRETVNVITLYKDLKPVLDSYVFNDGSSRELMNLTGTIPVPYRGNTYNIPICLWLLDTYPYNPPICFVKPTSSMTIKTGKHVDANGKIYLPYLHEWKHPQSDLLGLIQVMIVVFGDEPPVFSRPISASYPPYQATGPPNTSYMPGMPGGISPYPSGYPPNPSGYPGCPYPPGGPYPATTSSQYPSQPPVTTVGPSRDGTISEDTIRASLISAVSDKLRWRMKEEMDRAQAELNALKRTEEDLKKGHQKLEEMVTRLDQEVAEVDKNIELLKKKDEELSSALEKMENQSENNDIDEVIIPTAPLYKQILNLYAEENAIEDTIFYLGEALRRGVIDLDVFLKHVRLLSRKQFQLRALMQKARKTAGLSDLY
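Fluorescence anisotropy tracks displacement of a FITC-tagged PTAP peptide (50 nM) from the Tsg101 binding domain (10 uM), following a 20 min room-temperature incubation at pH 7.5.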
KB-3-1 tox: qHTS assay for MDR1-selective chemotherapeutics: Primary screen using the parental adenocarcinoma cell KB-3-1. KB-3-1 viability, CellTiter-Glo ATP luminescence, 72 h. Potency, µM (series often up to 46.1 µM), most hits filed as cytotoxic. 1.4% of 400,000 active; note: % is set by controls: 0 for no effect and ±100 for the full control effect; nearly all actives have a fitted effect of over 60% in size
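Luminescent ATP read-out (CellTiter-Glo) measures survival of drug-naive KB-3-1 cells after 72 h compound exposure at 37 °C. Titration series was screened from lowest to highest concentration, with DMSO vehicle plates as background controls.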
KB-V1 MDR tox: qHTS assay for MDR1-selective chemotherapeutics: Primary screen using the drug-selected MDR subline cells KB-V1; Potency, µM (series often up to 46.1 µM), hits mostly cytotoxic; 3.4% of 400,000 active; KB-V1 MDR cells viability, CellTiter-Glo, 72 h; AID 1347076, 2019; note: % is set by controls: 0 for no effect and ±100 for the full control effect; nearly all actives have a fitted effect of over 60% in size
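In this primary screen, KB-V1 cells overexpressing P-gp are incubated with library compounds (lowest to highest concentration) for 72 h at 37 degrees C before a luminescent ATP viability read.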
PINK1 modulator: A Quantitative High throughput Screen to Identify Chemical Modulators of PINK1 Expression | PINK1 immunofluorescence, high-content cytometry, 24 h | Potency, µM (highest dose often 76.6 µM), without a hit: at the top dose activation (PINK1 increase), hits mostly activators | 0.2% of 410,000 active | AID 624263, 2012; active = well fitted activation curve with a large enough effect; inconclusive = small, poorly fitted or top-dose-only effect; cell line not stated here; note: % of control where 0% means no effect; nearly all actives have a fitted effect of over 65% in size
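PINK1 protein, normally rapidly degraded, was detected by immunofluorescence after 24 hour compound treatment of a stable cell line. Titration data (5 concentrations) came from laser-scanning cytometry, with CCCP-treated wells as controls.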
SW480 rerep: A quantitative high throughput screen for small molecules that induce DNA re-replication in SW480 colon adenocarcinoma cells; Potency, µM (series often up to 46.1 µM), inactives show top-dose re-replication activation, hits mostly activators; AID 624297, 2012; SW480 DNA re-replication, Hoechst DNA content imaging, 48 h; 1.8% of 340,000 active; note: % of control where 0% means no effect; nearly all actives have a fitted effect of over 55% in size
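Cells (250 per well) received 23 nL compound or DMSO by pin tool and were kept 48 hr at 37 C, 5% CO2. Nuclei were then stained with Hoechst for 40 min and scanned for DNA content.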
MCF10A rerep: A quantitative high throughput screen for small molecules that induce DNA re-replication in MCF 10a normal breast cells; MCF 10A DNA re-replication, Hoechst nuclear intensity, 48 h; Potency, µM (doses to about 46.1 µM), without a hit: at the top dose activity, positive = re-replication, hits mostly activators; 2.9% of 350,000 active; note: % of control where 0% means no effect; nearly all actives have a fitted effect of over 50% in size
The depositor's hits bear a star; i = inactive; ? = inconclusive; · = no result given; ! = not active in a repeat; [ ] = dose if it differs, or a comment. Unless noted, calls come from the whole dose curve; as a rule, active = well fitted curve in the direction sought with a large enough effect; inconclusive = small, poorly fitted or top-dose-only effect, or another doubt; inactive = no such curve, though single readings can be large; an effect the other way counts as inactive or inconclusive. Potency is the fitted concentration of half-maximal effect.

SMILES	TSG101-PTAP inh	KB-3-1 tox	KB-V1 MDR tox	PINK1 modulator	SW480 rerep	MCF10A rerep
CCOc1ccc(/C=C/c2c([N+](=O)[O-])c(=O)n(C)c(=O)n2C)cc1	0%	i	?	2%	?	?
COc1cccc(-c2nn(C)c3sc(C(=O)Nc4ccc5c(c4)OCCO5)cc23)c1	-4%	i	18µM*	5%	12%	?
CC(NC(=O)CSc1n[nH]c(-c2ccccc2Cl)n1)c1nc2ccccc2n1C (stereo unspecified)	·	i	i	0%	·	·
CCCCNc1c2c3c(cccc3n(C)c1=O)C(=O)c1ccccc1-2	?	?	?	18%[38.3 µM]	5.8µM*	?
Cc1ccc(Nc2sc(C(=O)c3ccccc3)c(N)c2S(=O)(=O)c2ccccc2)c(C)c1	·	i	i	4%	·	·
Cn1c2ccccc2c(=O)c2ccc(C#Cc3ccccn3)cc21	-2%	i	i	25%	6%	?
COc1ccc(NS(=O)(=O)c2ccc(O)c(NC(=O)c3cc4c(C)nn(-c5ccc(F)cc5)c4s3)c2)cc1	-4%	?	i	-1%	?	8.2µM*
CCN(CC)CCOC(=O)C1(c2ccc(OC)c(OC)c2)CCCC1	-2%	i	21µM*	0%[38.3 µM]	-8%	-2%
Cc1cccc(NC(=O)Cn2nc(C)c3nn(-c4ccc(Cl)cc4)c(C)c3c2=O)c1C	·	·	·	0%	·	·
Cc1ccc([N+](=O)[O-])cc1NC(=O)CCCOc1ccccc1	-5%	i	10µM*	-1%	-3%	9%
COc1ccc(CCc2ccnc3ccccc23)cc1	-4%	?	?	5%	-4%	15%
N=c1n(CCN2CCCCC2)c2ccccc2n1CC(=O)c1ccc(Cl)c(Cl)c1	-6%	?	?	-2%	?	10µM*
CCc1nc(Nc2ccc(OC)cc2OC)c2oc3ccccc3c2n1	-1%	i	i	2%	?	?
COc1ccc(C(=O)N2CCOc3ccc(CN4CCN(c5ccccn5)CC4)cc3C2)o1	·	·	·	-1%	·	·
CNC(=O)c1ccc(-c2sc3nc(N4CCOCC4)c4c(c3c2N)CCCC4)o1	-5%	?	?	11%	7.3µM*	?
O=C1C2C3C=CC(C3)C2C(=O)N1c1ccc(N2CCN(c3ccccn3)CC2)c([N+](=O)[O-])c1 (stereo unspecified)	-2%	i	10µM*	0%	?	?
COC(=O)c1ccc(CSC(=N)N)o1	-4%	i	i	8%	?	?
CCC(Oc1ccccc1)C(=O)Nc1cc(-c2ccccc2OC)nn1-c1ccccc1 (stereo unspecified)	·	i	i	0%	·	·
CCSc1nnc(NC(=O)NC(CC)(C(F)(F)F)C(F)(F)F)s1	-3%	?	i	22µM*	21%	?
Cc1ccc(-n2ncc3c(NCCCN4CCOCC4)ncnc32)cc1C	·	i	i	0%	·	·
CCOC(=O)c1sc(NC(=O)CSc2nc(C)cc(-c3ccccc3)n2)c(C#N)c1C	-6%	i	i	-1%[38.3 µM]	1%	9%
CC(C)(C)NC(=O)CSc1ncnc2c1nnn2Cc1ccccc1Cl	-7%	i	i	-1%	?	15µM*
CC(=O)c1[nH]c(C)c(C(=O)NCCc2ccc(C)cc2)c1C	·	·	·	1%	·	·
Cc1cc(C(=O)N/N=C/c2cccnc2)c2ccccc2n1	-5%	?	i	21%	?	?
COc1cc(C)c2sc3ccccc3c(=O)c2c1NCCN(C)C	·	i	?	-1%	·	·
SMILES	TSG101-PTAP inh	KB-3-1 tox	KB-V1 MDR tox	PINK1 modulator	SW480 rerep	MCF10A rerep
C=C1C(=O)C=C2CN(C(=O)c3ccccc3)[C@@](Cc3ccc(F)cc3)(C(=O)OC)[C@@H]12	2%	5.2µM*	4.6µM*	7%	1.3µM*	3.7µM*
O=C1NC(Cc2ccccc2)c2nc3ccccc3c(=O)n2-c2cc3ccccc3cc21 (stereo unspecified)	·	13µM*	?	3%	·	·
Cc1ccc(C(=O)NCCSCc2ccccc2)cc1[N+](=O)[O-]	-6%	i	21µM*	1%	-14%	?
COc1ccc(Oc2ccc(/C=C/C(=O)c3cccc(OC)c3)cc2[N+](=O)[O-])cc1	0%	?	?	-1%	?	6.5µM*
CCOCCCNC(=O)/C(C#N)=C/c1ccc(-c2ccc(S(=O)(=O)N3CCOCC3)cc2)o1	-1%	i	16µM*	8%	?	?
COc1ccc(C)cc1NC(=O)CCn1nc(C)cc1C	·	i	i	0%	·	·
NC(Cc1ccccc1)c1csc(Nc2nncc3ccccc23)n1 (stereo unspecified)	·	?	23µM*	-1%	·	·
CCn1nc(NC(C)=O)c2cc3cccc(C)c3nc21	-3%	i	?	1%	123%	3%
O=C(CCCN1C(=O)/C(=C/c2ccccc2Cl)SC1=S)NCCCN1CCOCC1	-1%	·	·	10%	?	?
CCCOC(=O)C1=C(C)CS[C@@H]2[C@H](NC(=O)COc3ccccc3)C(=O)N12	·	i	i	·	·	·
CCN(CCCNC(=O)CC(C(=O)N1CCc2ccccc21)n1ccnc1)c1cccc(C)c1 (stereo unspecified)	-5%	i	12µM*	8%[38.3 µM]	-2%	22%
COc1ccccc1-n1nnnc1SCC(=O)Nc1ccccc1	1%	i	?	13%	-1%	-2%
CCN(CC)c1ccc(-n2c(C)c(C(C)=O)c(C(C)=O)c2C)cc1	-2%	?	18µM*	-2%	-12%	15%
CCC(=O)Nc1cc(SCCO)cc([N+](=O)[O-])c1	·	i	i	3%[38.3 µM]	4%	6%
COc1ccc(CC(=O)Nc2ccccc2-c2ccccc2)cc1OC	0%	?	15µM*	-2%	1%	3%
O=C(c1ccc(S(=O)(=O)c2ccccc2Cl)c([N+](=O)[O-])c1)N1CCCCCC1	1%	?	2.3µM*	16%	?	?
CN(CC(=O)Nc1cccc(S(=O)(=O)N2CCCC2)c1)CC(=O)Nc1ccc(Cl)c(C(F)(F)F)c1	0%	?	i	29%	?	?
Cc1[nH]n(-c2nc(-c3ccc(Cl)cc3)cs2)c(=O)c1N=Nc1ccc(O)cc1	0%	?	15µM*	3%	-1%	?
Cc1ccc(-c2nc3cc(NC(=O)C(C)C)ccc3o2)cc1	-3%	i	i	7%	2%	-2%
